Most compounds without a hit are left out; they make up all but 3% or so of the library.
SENP6 block – SENP6 protease inhibitors, primary screen, biochemical, luminescence, uHTS; Sentrin-specific protease 6 (Homo sapiens), Q9GZR1; Recombinant SENP6 catalytic domain, aminoluciferin luminescence; inhibition, % at 10 µM; 330,000 compounds, 1.8% hits; AID 2599, 2010;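 active = inhibition above about 50% at the single tested dose, limit read from the data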;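 note: plate controls were DMSO wells with enzyme for no effect and DMSO wells lacking enzyme for full effect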
SENP8 block-1 – human SENP8 protease inhibitors, primary screen, biochemical, fluorescence, Nedd8 protein substrate, uHTS; recombinant SENP8; inhibition, % at 20 µM; 360,000 compounds, 0.64% hits; in the data active = inhibition mostly above about 40%, no sharp cut-off; inactive = mostly below about 27%
Target sequence (Q96LD8 whole entry, looked up): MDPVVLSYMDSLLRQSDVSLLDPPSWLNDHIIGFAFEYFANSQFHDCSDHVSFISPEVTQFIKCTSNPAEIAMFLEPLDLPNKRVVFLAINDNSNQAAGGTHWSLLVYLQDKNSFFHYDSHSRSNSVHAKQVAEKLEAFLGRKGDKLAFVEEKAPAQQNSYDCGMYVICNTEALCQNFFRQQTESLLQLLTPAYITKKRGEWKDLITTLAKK
SENP8 block-2 – SENP8 protease inhibitors, primary screen, biochemical, luminescence; Sentrin-specific protease 8 (Homo sapiens), Q96LD8; purified SENP8, Z-RLRGG-aminoluciferin cleavage; inhibition, % at 10 µM; 330,000 compounds, 1.2% hits; AID 2540, 2010; in the data active = inhibition above about 50%
C8 TRAIL sens – viability loss with TRAIL in NB7+C8 cells, primary screen, TRAIL sensitizer project, cell-based, ATPlite luminescence. inhibition (viability loss, TRAIL sensitization), % at 10 µM. 360,000 compounds, 1% hits. AID 624354, 2012;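 active = compounds causing at least 50% loss of cell viability in the single-dose screen, relative to plate controls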
PPC-1+TRAIL kill – compounds killing PPC-1 cancer cells with TRAIL present, primary screen, TRAIL potentiator project, ATPLite luminescence, uHTS; PPC-1 cells + TRAIL, ATPLite viability luminescence; cell killing (% activity), % at 4 µM or 5 µM; 220,000 compounds, 0.41% hits; AID 1443, 2008;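 active = cell killing above 50% in the first pass at 4 µM, then a duplicate retest at 5 µM averaging 50% or more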;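 note: plate controls were cells with TRAIL plus DMSO for no effect and medium-only wells lacking cells for full effect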
SENP7 inh – SENP7 protease inhibitors, primary screen, biochemical, luminescence, uHTS. recombinant SENP7, Z-RLRGG-aminoluciferin luminescence, 40 min. 330,000 compounds, 1.5% hits. AID 434973, 2010. Sentrin-specific protease 7 (Homo sapiens), Q9BQF6. inhibition, % at 5 µM;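 active = inhibition above about 50% at the single test dose, limit read from the data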;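 note: plate controls were DMSO with enzyme for no effect and no enzyme buffer wells for full effect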
* hit, by the source's call; . = no result shown; ! = not confirmed by another sample.

SMILES	SENP6 block	SENP8 block-1	SENP8 block-2	C8 TRAIL sens	PPC-1+TRAIL kill	SENP7 inh
Cc1ccc(/C=C2\SC(=S)N(CCCC(=O)Nc3cccc(C(=O)O)c3)C2=O)cc1	91*	34	87*	10	.	61*
COc1cccc(N(C(=O)c2cnccn2)C(C(=O)NC2CCCCC2)c2ccc(Cl)cc2)c1 (configuration not stated)	19	26	1	-8	-8	-1
Cc1ccc(S(=O)(=O)N2C3CCCCC3O[C@H]2CC(=O)c2cccc3ccccc23)cc1 (some centres not stated)	.	16	.	-5	.	.
O=C(CSc1ncccn1)N(Cc1cccnc1)C(CCc1ccccc1)c1nc2ccccc2[nH]1 (configuration not stated)	.	-7	.	-7	.	.
N#CC1=C(N)N2C(=C(C#N)C1c1cccc(Br)c1)Nc1ccccc12 (configuration not stated)	2	-406	4	53*	28	1
CCN(CC)c1ccc(/C=N/NC(=O)c2ccccn2)cc1	1	-241	11	65*	20	28
CN1CCN(c2ccc3sc(-n4ccc5ccccc54)nc3c2)CC1	.	-26	.	68*	.	.
Cc1nc2sccn2c(=O)c1S(=O)(=O)N1CCN(c2ccccc2F)CC1	.	5	.	-5	.	.
COc1cccc(NC(=O)COc2ccc(C(=O)N3CCN(C)CC3)cc2)c1	-14	17	2	-19	.	4
COc1cc(/C=C2\COC/C(=C\c3cc(OC)c(OC)c(OC)c3)C2=O)cc(OC)c1OC	.	0	.	72*	41	.
CN(C)C(=O)c1ccc(N=Nc2c(O)c3ccccc3[nH]c2=O)cc1	.	16	.	76*	.	.
CN1OC[C@@H]2CN(S(=O)(=O)c3cccc4ccccc34)[C@H](c3ccc(-c4cccnc4)cc3)C[C@@H]21	.	4	.	-6	.	.
CC1(C)OCC(CNC(=O)c2[nH]c(C(F)(F)F)nc2-c2ccccc2)O1 (configuration not stated)	.	20	.	-6	.	.
C=C1C(=O)C=C2CN(C(=O)c3ccccc3)[C@@](Cc3ccc(F)cc3)(C(=O)OC)[C@@H]12	-6	6	-8	73*	13	15
Cc1nonc1C(=O)N/N=C/c1ccc(O)c(O)c1	97*	15	96*	15	7	99*
CC(=O)Nc1ccc(-c2cc(-c3ccccc3)nc(-c3ccccc3)n2)cc1	-19	-422	-14	22	12	-8
COc1ccccc1C(=O)NC(=Nc1nc2ccccc2o1)NC(=O)c1ccccc1OC	-2	4	-3	71*!	3	-3
CCc1ccc(/C=N/NC(=O)c2c[nH]c3ccccc23)s1	8	-6	-13	55*	19	-4
Cc1cc(C)n(-c2nc(N(c3ccccc3)c3ccccc3)nc(-n3nc(C)cc3C)n2)n1	9	16	0	76*	-2	-14
CCOC(=O)C1(CCCc2ccccc2)CCN(C(=O)c2cc(C)nn2CC)CC1	-9	7	3	2	.	-4
O=C(CC1NC(=O)NC1=O)Nc1ccccc1 (configuration not stated)	2	22	4	-15	36	10
Nc1nc(-c2ccc(NC(=O)c3ccco3)cc2)cs1	7	-23	22	74*	.	9
COc1ccc(CN(C2CCCC2)S(=O)(=O)c2ccc(-n3cnnn3)cc2)cc1OC	-17	26	-7	3	29	-3
COc1ccc2c(C)cc(=O)oc2c1	.	-331	.	-7	.	.
COC1=CC(=O)OC(c2ccc(C(F)(F)F)cc2)C1 (configuration not stated)	.	8	.	26	.	.
Nc1nc(=S)c2ncn([C@@H]3O[C@H](CO)[C@@H](O)[C@H]3O)c2[nH]1	-2	5	-6	73*	.	0
CCCCCCc1cc2cc(C(=O)Nc3ccc(OC)cc3)c(=O)oc2cc1O	-7	-106	-5	51*	22	-2
O=C(NNC1=NCCC1)C1CC1	-9	11	-4	-4	20	3
O=C(Nc1cccc(Oc2ccccc2)c1)C1Cc2c(-c3ccco3)ccnc2O1 (configuration not stated)	.	6	.	-4	.	.

From PubChem
